Screening data: PubChem BioAssay, National Center for Advancing Translational Sciences (NCATS)
GLP-1R agonist – qHTS of GLP-1 Receptor Agonists | Glucagon-like peptide 1 receptor (Homo sapiens), P43220 | HEK293 GLP-1R CRE-luciferase, luminescence, 4-6 h; cells express a hypersensitive GLP-1R form | Potency, µM (doses to about 45.6 µM), inactives show at the highest dose activation, hits mostly activators | 380,000 compounds, 0.007% hits | AID 624172, 2012; also: % of control where 0% means no effect
GLP1R cytotox – qHTS of GLP-1 Receptor Inverse Agonists: Cytotox Screen | HEK293 cAMP-luciferase reporter cells, luminescence, 24 h | Potency, µM (series often up to 38.3 µM), inactives show at the highest dose activity change, negative = inhibition, usual class: inhibitors | 410,000 compounds, 0.13% hits | AID 624418, 2012;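 also: loss of luciferase light is scored as toxicity; % is scaled to controls: 0 for no effect and ±100 for the full control effect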
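A 23 nL compound transfer followed 12 hours of cell culture at 37 deg C; exposure then lasted 24 hr. Luciferase assay detection reagent was dispensed and plates read for luminescence after a 12 min room-temperature wait.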
PTHR1 agonist – qHTS for PTHR1 Agonists: Primary Screen | HEK293 GP2 PTHR1 cells, GloSensor cAMP luminescence, 1 h | Potency, µM (highest dose often 115 µM), inactives show at the highest dose activation, usual class: activators | 410,000 compounds, 0.075% hits | AID 743266, 2014; also: nearly all actives have a fitted effect of over 55% in size
Target sequence (Q03431 whole entry, looked up): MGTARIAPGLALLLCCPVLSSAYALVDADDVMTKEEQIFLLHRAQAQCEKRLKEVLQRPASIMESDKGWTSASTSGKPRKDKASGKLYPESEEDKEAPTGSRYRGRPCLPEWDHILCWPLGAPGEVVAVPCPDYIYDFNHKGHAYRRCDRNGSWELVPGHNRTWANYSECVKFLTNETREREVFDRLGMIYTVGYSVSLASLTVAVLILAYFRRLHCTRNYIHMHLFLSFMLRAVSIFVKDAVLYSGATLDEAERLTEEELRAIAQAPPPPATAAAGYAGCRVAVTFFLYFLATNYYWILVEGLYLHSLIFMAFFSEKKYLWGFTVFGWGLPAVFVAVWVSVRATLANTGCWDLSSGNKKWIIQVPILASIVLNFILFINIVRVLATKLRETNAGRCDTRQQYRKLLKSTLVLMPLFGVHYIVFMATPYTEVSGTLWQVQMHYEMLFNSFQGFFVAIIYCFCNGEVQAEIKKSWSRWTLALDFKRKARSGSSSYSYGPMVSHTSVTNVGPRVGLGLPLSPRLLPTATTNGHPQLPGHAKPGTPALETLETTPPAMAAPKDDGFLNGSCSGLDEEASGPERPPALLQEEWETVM
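HEK-293-derived GP2 cells expressing PTHR1 and a GloSensor cAMP reporter, 3,000/well, plated overnight, given luciferin plus IBMX (each 0.5 mM as added) for 1 h at 37 °C, then compound for 1 h at 37 °C. Luminescence was read after 15 min at room temperature.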
GLP1R inv ag – qHTS of GLP-1 Receptor Inverse Agonists (Inhibition Mode); HEK293 GLP-1R CRE-luciferase, luminescence, 24 h; GLP-1R form is constitutively active; Potency, µM (series often up to 38.3 µM), without a hit: at the top dose activity change, negative = inhibition, hits mostly inhibitors; 410,000 compounds, 1.6% hits; also: % is scaled to controls: 0 for no effect and ±100 for the full control effect; nearly all actives have a fitted effect of over 55% in size
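Inverse agonists were sought by their lowering of basal cAMP reporter luciferase output in HEK293 cells stably carrying constitutively active human GLP-1R, after 24 h compound treatment.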
* marks the source's active call; other numbers are inactive results; i = inactive; ? = inconclusive; . = no result shown; [ ] = remark or other dose. Compounds with a hit are over-represented: about 1.7% of the library has one in this group of screens. Calls follow the shape of the dose curve; as a rule, active = well fitted curve in the direction sought with a large enough effect; inconclusive = small, poorly fitted or top-dose-only effect, or another doubt; inactive = no such curve, though single readings can be large; an effect the other way counts as inactive or inconclusive. Potency is read from the fitted curve at half-maximal effect.

SMILES	GLP-1R agonist	GLP1R cytotox	PTHR1 agonist	GLP1R inv ag
Cc1ccccc1C(=O)Nc1cc(-c2cc(C(C)(C)C)oc2C)nn1C	23%	-9%	-43%	10µM*
O=C(CSc1nc2ccccc2s1)N1c2ccccc2Sc2ccccc21	0%	13%	?	5.6µM*
COc1ccc(C(=O)NC2CCCN(Cc3ccc(Cl)cc3)C2)c(OC)c1 (stereo not given)	12%	-16%	-31%	7.9µM*
C=C(C)COc1ccc(-c2nc(N)nc(C(F)(F)F)c2-c2ccc(OC)cc2)c(O)c1	7%	-3%	-2%	?
COCCCNCCCOc1ccc(Cl)cc1C(C)(C)C	-3%	?	i	5.6µM*
COc1ccc(C(=O)NCC2(c3ccccc3)CCCC2)c(OC)c1	?	4%	-6%	3.2µM*
O=C(OCc1cn([C@H]2CN(C(=O)C3CCCCC3)[C@@H](c3ccc(Cl)cc3)C[C@@H]2O)nn1)c1ccccc1	1%	-17%	-34%	11µM*
NC(=S)N=Nc1c(O)n(Cc2ccccc2)c2ccccc12	-1%	?	i	?
Cc1ccccc1OCC(O)CN1CCCCC1 (stereo not given)	-5%	?	-13%	12%
CCc1ccc(CNc2ncc(-c3cccc(OC)c3)n2C)cc1	.	?	-36%	?
C=CCN(c1ccccc1OC)S(=O)(=O)c1cccc(C(=O)NCc2cccs2)c1	11%	8%	-13%	?
CSc1cccc(NC(=S)N(CCC(C)C)C2CCN(C(C)C)CC2)c1	-2%	?	i	8.9µM*
CCCCCCN1C[C@H](n2cc(COC(=O)c3ccccc3)nn2)[C@@H](O)C[C@@H]1c1ccccc1	-3%	5%	-13%	?
O=c1c2ccccc2nc(SCCN2CCOCC2)n1CCc1ccccc1	26%	8%	-21%	10µM*
O=C(COC(=O)c1ccc2[nH]c3c(c2c1)CCCC3)Nc1ccccc1Cl	2%	-4%	i	11%
CC(=O)Nc1cccc(-c2ccnc3c2CC(C(=O)Nc2cccc(NS(C)(=O)=O)c2)O3)c1 (stereo not given)	-11%	7%	i	25%
CCOc1ccc(C(C(=O)NC2CCCC2)N(CCCO)C(=O)c2ccc(-c3ccccc3)[nH]2)cc1 (stereo not given)	-6%	5%	-19%	13µM*
O=C(Nc1ccc2ccccc2c1)c1onc2c1CCCC2	-1%	-5%	-37%[57.5 µM]	8.9µM*
CCOC(=O)c1nc(C)nc(Sc2n[nH]c(-c3ccc(C(C)(C)C)cc3)n2)c1C	-7%	-14%	i	10µM*
N#C/C(=C1/SC[C@@H](c2ccc(Cl)cc2Cl)S1)n1ccnc1	9%	.	.	.
CC(C)(C)c1ccc(C(=O)N2CCCC2c2cccs2)cc1 (stereo not given)	5%	13%	-94%	11µM*
CCOC(=O)Nc1ccc2c(c1)N(C(=O)CN(CC)CC)c1ccccc1CC2	6%	?	i	?
Cc1ccc(OC(C)C(=O)Nc2ccncc2)cc1 (stereo not given)	-5%	1%	-21%	10%
CC1(c2ccc(OC(F)F)cc2)NC(=O)N(CC(=O)Nc2ccc(F)cc2)C1=O (stereo not given)	17%	-13%	-8%	?
COc1cccc(C2NC(=S)NC3=C2CCc2ccccc23)c1 (stereo not given)	-13%	4µM*	-2%	?
SMILES	GLP-1R agonist	GLP1R cytotox	PTHR1 agonist	GLP1R inv ag
Cc1cc(C)c(S(=O)(=O)N2CCCCC2)cc1N(C)S(=O)(=O)c1ccc(Cl)cc1	-3%	-8%	-15%	13µM*
O=C(NC12CC3CC(CC(C3)C1)C2)c1cc(F)c(F)cc1Cl	-3%	-1%	-38%	10µM*
CCc1ccc(CNC(=O)CSc2cc(=O)n(C)c3ccc(Cl)cc23)cc1	1%	1%	-17%	-1%
COc1ccc(Cl)cc1NC(=O)c1c(NCc2cccs2)sc2c1CCCC2	.	2%	-30%	-1%
Cc1ccsc1/C=N/Nc1nc(=O)[nH]nc1C	0%	?	-13%	3.5µM*
CSc1cccc(NC(=O)C(=O)NCc2ccccc2)c1	5%	-3%	-14%	7%
CCOC(=O)c1cc(S(=O)(=O)N2CCN(c3cc(Cl)ccc3C)CC2)[nH]n1	.	0%	-9%	-1%
CCOC(=O)CC1(NC(=O)c2cc(COc3ccc(F)c(F)c3)on2)CCCCC1	17%	6%	-35%	10µM*
COCC(=O)NCc1nc2cccnc2n1Cc1ccc(F)cc1	.	0%	i	-1%
CCCCN(CCCC)/C(N)=N/c1nc(C)cc(C)n1	3%	?	-2%	4µM*
O=C(CCS(=O)(=O)c1ccccc1)N(CCCN1CCOCC1)c1nc2c(F)cccc2s1	-29%	10µM*	-22%	?
CCCSc1cc(N2CCCC2)nc(-c2ccccc2)n1	-4%	18%	i	0%
CCOC(=O)Cn1c(=O)oc2cc(S(=O)(=O)N3CCN(c4ccc(F)cc4)CC3)ccc21	.	0%	11%	4%
CCN1/C(=C/c2ccc3ccccc3[n+]2CC)C=Cc2ccccc21	-35%	4.5µM*	-24%[57.5 µM]	?
CCC(C)(C)NC(=O)CSc1nc(Cc2ccccc2)nc2ccccc12	-2%	-23%	-79%	4.5µM*
Cn1c(SCC(=O)N2CCN(c3ccccc3)CC2)nnc1-c1c[nH]c2ccccc12	-1%	-11%	-2%	?
CCOCN(C(=O)Cn1c(CC(C)C)nc2ccccc21)c1c(C)cccc1CC	-4%	-13%	-6%	11µM*
O=C(Nc1ccc(Cl)c(S(=O)(=O)N2CCOCC2)c1)c1ccc2c(c1)OCO2	0%	-17%	-47%	11µM*
O=C(Oc1cccc2cccnc12)c1cccc(-n2cnnn2)c1	-3%	-5%	i	0%
CCCn1c(SCc2nc(-c3ccc(OC)cc3OC)no2)nnc1-c1ccc(Cl)cc1	.	2%	-60%	?
CCc1cnc2c(c1SCC(=O)c1ccc(OC)cc1)c(=O)n(C)c(=O)n2C	.	-2%	-15%	10%
Cc1ccccc1NC(NC(=O)c1cccs1)C(Cl)(Cl)Cl (stereo not given)	-13%	-7%	-25%[57.5 µM]	7.9µM*
CN=C1C=CC(=C(c2ccc(N(C)C)cc2)c2ccc(N(C)C)cc2)C=C1	-4%	.	.	.
